High-throughput results (PubChem BioAssay)
The list is not random: actives were taken first. Their share in the collection is about 21%.
AMA1 RON2 block: AMA1-RON2 (P. falciparum) interaction inhibition. AlphaScreen AMA1-biotinylated RON2 peptide binding. Potency, µM (doses to about 58.2 µM), inactives show at the highest dose activity change, negative = inhibition, most hits filed as inhibitors. hit rate 0.2% among 360,000. AID 720542;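 also: potency is read from the fitted curve at half-maximal effect; 0% = vehicle wells and -100% = peptide control; nearly all actives have a fitted effect of over 45% in size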
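AMA1 (3D7) with his tag at 25 nM final met compounds first, then biotinylated RON2 peptide at 25 nM; detection used donor plus acceptor beads, 10 µg/mL apiece, read by AlphaScreen after 30 min at room temperature.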
Pf growth 96h: P. falciparum growth inhibition at 96 hours; hit rate 6.9% among 320,000; AID 504834; P. falciparum luciferase reporter growth, 96 h; Potency, µM (highest dose often 28.7 µM), for inactives: top-dose activity change, negative = inhibition, most hits filed as inhibitors; also: potency is read from the fitted curve at half-maximal effect; % is scaled to controls: 0 for no effect and ±100 for the full control effect
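Luminescence readout: decreased luciferase signal marks inhibited growth of reporter-expressing P. falciparum in infected red cells (2% hematocrit, 0.05% parasitemia final), exposed to compound two generations (96 h, 37 C, 5% CO2).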
Shiga toxin inh: inhibitors of Shiga toxin in Vero cells. Vero cells, Shiga toxin protein synthesis inhibition reporter. inhibition, % at 38.7 µM. hit rate 9.2% among 290,000. AID 2315; in the data active = inhibition mostly above about 28%, no sharp cut-off; inactive = mostly below about 43%; also: 0% is about no effect
CHX counter: counter-screen for Shiga toxin inhibitors: cycloheximide protein synthesis inhibition. cell reporter, cycloheximide protein synthesis inhibition counterscreen. hit rate 12% among 300,000. AID 2314. max response, %; in the data active = max response mostly above about 13%, no sharp cut-off; inactive = mostly below about 14%; also: read at 38.3 µM for the half of the compounds with a filed dose; 0% is about no effect
HCV inh: HCV inhibition; Huh7.5.1 HCVcc-Cre infection, luciferase reporter, 44 h; Potency, µM (top dose mostly 41.8 µM), inactives show at the highest dose activity change, negative = inhibition, hits mostly inhibitors; hit rate 3.4% among 340,000; AID 651820; also: potency is read from the fitted curve at half-maximal effect; % is scaled to controls: 0 for no effect and ±100 for the full control effect
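1,000 cells/well; 4 h culture; + compound; + HCVcc-Cre (~0.5 moi); 44 h; luciferase substrate, RT 15 min; read 15 sec.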
Pf growth 48h: inhibits P. falciparum growth in the first generation, 48 h | hit rate 5.9% among 310,000 | Potency, µM (doses to about 28.7 µM), without a hit: at the top dose activity change, negative = inhibition, actives largely listed as inhibitors | AID 504832 | P. falciparum luciferase growth in erythrocytes, 48 h; also: potency is read from the fitted curve at half-maximal effect; % is scaled to controls: 0 for no effect and ±100 for the full control effect
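Cell-based growth assay: transgenic P. falciparum expressing firefly luciferase, cultured in red cells within RPMI 1640 containing 0.5% w/v Albumax, 24 mM bicarbonate and gentamycin. A drop in luciferase activity indicates inhibition.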
Numbers without * were called inactive; i = inactive; ? = inconclusive; · = not tested or not shown; [ ] = another dose, or the depositor's remark. Unless noted, calls follow the shape of the dose curve; as a rule, active = well fitted curve in the direction sought with a large enough effect; inconclusive = small, poorly fitted or top-dose-only effect, or another doubt; inactive = no such curve, though single readings can be large; an effect the other way counts as inactive or inconclusive.

SMILES	AMA1 RON2 block	Pf growth 96h	Shiga toxin inh	CHX counter	HCV inh	Pf growth 48h
CC(OC(=O)CCNS(=O)(=O)c1ccccc1)C(=O)Nc1ccc(S(=O)(=O)N2CCCCC2)cc1 (centres undefined)	-2%[11.6 µM]	·	·	·	-9%	·
CC1Cc2cc(/C(O)=C3/C(=O)C(=O)N(CCCN4CCOCC4)C3c3ccc(C(C)C)cc3)ccc2O1 (centres undefined)	9%	?	-4	8	9%	?
Cc1ccsc1/C=N/NC(=O)c1c[nH]c2ccccc12	-3%	183%	106*	60*	9%	49%
CCc1cccc(NC(=O)Cn2c(=O)c3cccn3c3ccccc32)c1	0%	1%	-5	-4	11%	10%
CCOC(=O)N1CCC(NS(=O)(=O)c2ccc(NC(C)=O)c(Cl)c2)CC1	24%	-7%	37	-1	6.3µM*	51%
Nc1nc(-c2cccnc2)nc2sc3c(c12)CCCC3	6%	0%	89	31*	?	14%
Cc1cc(Nc2ccc(Br)cc2)n2nc(C)nc2n1	12%	?	-7	-2	-12%	2.3µM*
Cc1ccc(OCCCSc2ncccn2)cc1C	32%	101%	74*	44*	-3%	189%
Cc1ccc(-c2nc(CN(Cc3cnn(C)c3)C(C)C)c(C)o2)o1	1%	7.4µM*	-9	0	1%	-6%
COc1ccc(N/C=C/C(=O)C(F)(F)F)cc1	-16%	-17%	-58	15	-3%	6%
COC(=O)c1ccc(C2CC(=O)NC3=C2C(=O)CCC3)cc1 (centres undefined)	-8%	?	-7	-1	12%	50%
Cn1cccc1Cc1nnc(SCC(=O)Nc2cccc(Cl)c2)n1-c1ccc(F)cc1	0%	8.3µM*	-14	-7	1%	?
Cc1cc(Br)ccc1N=C1NC(=O)CS1	8%	-29%	-1	-3	13%	-5%
Cc1cccc(-c2cc3c(N=O)c4ccccc4c-3n[nH]2)c1	-4%	45%	104*	46*	11µM*	38%
N#CC(C#N)=C1NC2(CCCCC2)Cc2ccccc21	-11%	-4%	1	-2	-15%	-16%
COc1ccc(/C=N/NC(=O)CSCC(=O)Nc2ccccc2)cc1	1%	29%	30	11	0%	50%
Cc1nc(N2CCN(c3ccccn3)CC2)c2c(C)c(C(=O)Nc3ccc(F)cc3F)sc2n1	-2%	-15%	15	16	6%	8.3µM*
Oc1ccc(Cl)cc1C1C=C(c2ccc3c(c2)OCO3)NC(c2cc(Br)ccc2F)N1 (centres undefined)	·	·	83*	31*	·	·
Cc1ccc(C2(C)NC(=O)N(CC(=O)Nc3cc(S(=O)(=O)N4CCOCC4)ccc3OC(C)C)C2=O)cc1 (centres undefined)	-4%	·	·	·	?	·
CCc1cccc2sc(N3CCN(C(=O)c4ccc([N+](=O)[O-])o4)CC3)nc12	?	0.52µM*	·	·	?	0.66µM*
CC(=O)N1CCN(Cc2cc(=O)oc3cc(C)c(C)cc23)CC1	12%	·	·	·	·	·
O=C(CN1CCCCCCC1)N/N=C/c1ccccc1F	30%	?	-27	20	32%	-10%
CSC1=N/C(=C\c2cccnc2)C(=O)N1c1ccccc1	18%	?	24	27*	-24%	16%
O=C(CSc1nc2cc(Cl)ccc2o1)NC1CC1	-4%	·	·	·	-4%	·
Cc1cccc(C)c1NC(=O)C(CCc1ccccc1)N1CCC(c2ccccc2)CC1 (centres undefined)	-14%	·	·	·	·	·
SMILES	AMA1 RON2 block	Pf growth 96h	Shiga toxin inh	CHX counter	HCV inh	Pf growth 48h
COc1cc2c(cc1[N+](=O)[O-])-c1ccccc1C2	-20%	·	·	·	-9%	·
COc1cc(CC(=O)Nc2ccc3nc(C)sc3c2)cc(OC)c1OC	-6%	-9%	-3	8	-4%	4%
COc1cccc(C(=O)O/N=C(\C)c2cnccn2)c1	16%	?	10	19*	-1%	16%
CC(=O)c1nnn(-c2ccc(F)cc2F)c1C	6%	46%	4	-1	9%	34%
CC(=O)C1=CCC(c2ccccc2Cl)N(S(=O)(=O)c2ccc(C)cc2)C1 (centres undefined)	-7%	·	·	·	·	·
CC1(C)Cc2ccccc2C(c2cc3ccccc3oc2=O)=N1	-2%	?	1	-2	-11%	8.3µM*
CC(C)CC1(C)NC(=O)N(CC(=O)NC(=O)Nc2ccc3c(c2)OCCO3)C1=O (centres undefined)	-1%	?	48*	58*	-3%	-25%
C(=N\n1cnnc1)/c1ccc(OCc2cccc3ccccc23)cc1	0%	31%	33	20*	-6%	·
CCOC(=O)C1CCN(C2CCN(C(=O)c3oc4c(C)c(C)ccc4c3C)CC2)CC1	3%	-15%	82*	19*	-14%	13µM*
O=C(Nc1ccc2c(c1)CCC2)c1ccccc1F	6%	238%	97*	63*	-14%	206%
Cc1ccsc1C(=O)NCCc1ccc(S(N)(=O)=O)cc1	-4%	-4%	24	-1	4%	0%
Cc1cccc2nc(CSc3nc4ccccc4[nH]3)cn12	-16%	18%	24	13	17%	15%
COc1ccc(-c2cc3cccc(OC)c3oc2=O)cc1	20%	?	64*	28*	-5%	88%
CCOc1cc(CN2CCN(c3cccc(C(F)(F)F)c3)CC2)ccc1OC	-17%	?	-14	-1	-25%	·
CCOC(=O)[C@]12CCCC=C1N(Cc1ccccc1)C(=O)[C@H](CC(=O)NCc1ccc(C)o1)C2	-13%	·	·	·	·	·
C=CCSSSCC=C	·	-29%	·	·	·	1%
CC1CCN(S(=O)(=O)c2ccc3c(c2)c(=O)c(C(=O)NCc2ccco2)cn3C)CC1	-6%	15µM*	-4	-1	-20%	?
O=S1(=O)N[C@@H](Cc2ccccc2)COc2cc(Br)ccc21	-5%	·	·	·	?	·
COc1ccc(-n2nc3c(N4CCC(C(=O)NC5CCCCC5)CC4)nnc(C)c3c2C)cc1	-2%	12%	-12	-6	?	?
CN(CC(=O)Nc1n[nH]c(=S)s1)S(=O)(=O)c1cccc2cccnc12	81%	5.2µM*	-7	-5	1%	-5%
Cc1c(C(C)NC(=O)c2cc(COc3cccc4cnccc34)on2)cnn1C (centres undefined)	5%	8.3µM*	13	14	7.1µM*	2%
COc1ccc(NC(=O)NNC(=O)C(C)Oc2ccc(C(C)C)cc2)c(OC)c1 (centres undefined)	93%	?	-7	21	6%	17%
Cc1ccc(O)c(NC(=O)c2noc3c2CCCCC3)c1	10%	-4%	185*	42*	-7%	-81%
O=C(C1CN(C(=O)c2cc3ccccc3o2)c2ccccc2O1)N1CCCCC1 (centres undefined)	-4%	·	·	·	·	·
CCOC(=O)c1ccc(NC(=O)Nc2ccc3c(c2)OCCO3)cc1	-15%	14%	32*	13*	?	?
Cn1cc(C(F)(F)F)nc1-c1ccc(OCC(O)CNCCOc2ccc(O)c(C(N)=O)c2)cc1 (centres undefined)	-4%	?	-8	-4	?	9.3µM*
